Source: PubChem
ST2 IL33 inh: blocks human ST2 binding to IL-33. AlphaLISA ST2-Fc/biotin-IL-33 interaction, 1 h. inhibition, % for hits at 17 µM. actives 2.3% (n = 78,000). AID 1259354; in the data active = inhibition above about 30%
Target sequence (Q01638 whole entry, looked up): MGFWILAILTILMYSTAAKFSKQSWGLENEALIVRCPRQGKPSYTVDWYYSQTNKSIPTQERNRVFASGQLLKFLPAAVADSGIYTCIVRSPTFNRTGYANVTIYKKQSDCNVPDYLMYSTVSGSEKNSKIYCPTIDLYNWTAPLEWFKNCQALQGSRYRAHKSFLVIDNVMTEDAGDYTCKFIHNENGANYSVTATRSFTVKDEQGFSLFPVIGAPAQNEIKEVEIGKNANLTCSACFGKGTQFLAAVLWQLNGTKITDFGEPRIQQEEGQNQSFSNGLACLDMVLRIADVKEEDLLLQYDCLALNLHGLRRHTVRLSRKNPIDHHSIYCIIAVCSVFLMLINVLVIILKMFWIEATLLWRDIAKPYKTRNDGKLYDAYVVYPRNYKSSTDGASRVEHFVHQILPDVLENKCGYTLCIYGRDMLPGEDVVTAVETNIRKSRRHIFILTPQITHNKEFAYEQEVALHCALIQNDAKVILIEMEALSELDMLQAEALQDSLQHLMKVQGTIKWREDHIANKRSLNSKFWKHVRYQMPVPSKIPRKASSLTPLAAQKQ
Large screens that a line does not name were inactive. This is one part of a sample in which hits are shown more often than they occur.

Cc1ccoc1C(=O)N(C)Cc1ccc(-n2cccn2)cc1	none
COc1cc(N/C=C(/C#N)c2nc(-c3ccc(F)cc3)cs2)c(OC)cc1Cl	none
CCCCC(CC)CNC(=O)c1ccc(Cn2c(=O)[nH]c3ccsc3c2=O)cc1 (stereo not drawn)	none
CCCn1cnnc1CN(C)Cc1sccc1C	none
N#C/C(=C\c1ccc2c(c1)OCO2)c1nc2ccccc2[nH]1	none
CCn1c(/C=C/c2ccc(F)cc2)nc2ccccc2c1=O	none
O=C(Nc1ccccc1[N+](=O)[O-])c1cccc(S(=O)(=O)N2CCCCC2)c1	ST2 IL33 inh 43.0%
Cc1cccn2c(=O)c(C=NCCO)c(NCc3ccccc3)nc12	none
CCc1ccc(N2C(=O)Nc3ccc(Br)cc3C2(O)C(=O)NC(C)C)cc1 (stereo not drawn)	none
COc1ccc(C(=O)NC[C@@H]2C=C(C)[C@H](CC(=O)NCc3cccnc3)C[C@H]2C(C)C)cc1	none
Brc1ccc(-c2cn3ccc4ccccc4c3n2)cc1	none
Cc1ccc(-c2noc(COc3ccccc3Cl)n2)cc1	none
COc1ccc(NS(=O)(=O)c2ccc(N=Cc3cc(Br)ccc3O)cc2)nn1	none
CCOc1ccc(N=c2scc(-c3ccc(F)cc3)n2CCCO)cc1	ST2 IL33 inh 40.0%
CC(=O)Nc1ccc(S(=O)(=O)N(CC2C(C)C=C(C)CC2C)C2CCCCC2)cc1 (stereo not drawn)	ST2 IL33 inh 32%
O=[N+]([O-])c1cccc(C=Nc2nnc(-c3ccccc3)s2)c1	none
CN(C)c1ccc(/C=c2\sc3nnc(-c4ccccc4Cl)n3c2=O)cc1	none
COc1ccc2cc(C(=O)NC(C)=O)c(=Nc3cccc(F)c3)oc2c1	none
Cc1ccc([N+](=O)[O-])cc1N1C(=O)CC(Nc2ccc(N3CCOCC3)cc2)C1=O (stereo not drawn)	ST2 IL33 inh 52.0%
CCn1cnc2cc(NCc3cccs3)ccc21	none
CCOc1ccc(C(=O)Nc2cccc(C)c2C)cc1[N+](=O)[O-]	none
COc1cc(OC)c(C=Nc2ccc(O)cc2)cc1Br	ST2 IL33 inh 51%
O=C(c1cn(C2CCNCC2)nn1)N1C[C@@H]2C[C@H](C1)[C@@H]1CCCC(=O)N1C2	none
O=C(CSc1nc2ccccc2s1)c1ccccc1[N+](=O)[O-]	ST2 IL33 inh 33%
O=C(NCC[C@@H]1C[C@@H]2C=C[C@H]1C2)c1ccc(CSc2ncccn2)o1	none
COc1ccc2oc(=Nc3ccccc3OC)c(C(N)=O)cc2c1	none
COc1ccc(C(=O)Nc2sc3c(c2C(N)=O)CCCC3)cc1[N+](=O)[O-]	ST2 IL33 inh 31%
Cc1ccc(NC(=O)c2ccccc2[N+](=O)[O-])cc1	none
c1ccc(COc2ccc(CN3CCN(c4ncccn4)CC3)cc2)cc1	none
CCOc1ccc(C2CC(c3ccc(Cl)cc3)n3nc(N)nc3N2)cc1 (stereo not drawn)	none
O=C(NC1CCCCCC1)C1CCNCC1	none
O=C(CSc1nnc2c(n1)[nH]c1ccccc12)Nc1nc2ccc([N+](=O)[O-])cc2s1	none
COCC(=O)Nc1ccc(-c2cc(OC)cc(OC)c2)cc1	none
O=[N+]([O-])c1ccc(N2CCN(Cc3ccccc3)CC2)c(S(=O)(=O)N2CCOCC2)c1	none
CN1CCN2C[C@@H](NC(=O)Cc3nc4ccc(Cl)cc4[nH]3)C[C@H]2C1	none
Cc1ccccc1-c1nc(COc2ccc(C(N)=O)cc2)c(C)o1	none
Cc1ccccc1NC(=O)Cn1c(=O)n(-c2ccc(F)cc2F)c(=O)c2sccc21	none
O=C(NCCc1nc2ccccc2n1Cc1c(F)cccc1Cl)c1cccs1	none
COc1cc(/C=C2/SC(N3CCC(C)CC3)=NC2=O)cc(OC)c1OC	none
COc1ccc(-n2c(SC)nc3sc4c(c3c2=O)CC(C)(C)OC4)cc1	none
Cc1ccc(N=c2oc3ccc(Br)cc3cc2C(N)=O)cc1	none
CCN1CCN(C2CCN(C(=O)C3CCC(=O)N(Cc4ccccc4F)C3)CC2)CC1 (stereo not drawn)	none
O=c1c2cnn(-c3ccccc3)c2ncn1Cc1cccc2ccccc12	none
Cc1cc(NC(=O)COc2ccccc2)nc2c1c(=O)oc1ccccc12	none
O=C(/C=C/c1ccc(O)c(O)c1)OC[C@H]1O[C@@H](Oc2ccc(O)cc2)[C@H](O)[C@@H](O)[C@@H]1O	none
COc1cc(-c2nc(C(N)=O)cs2)cc(OC)c1OC	none
CCc1ccc(-c2cn3c(C(=O)N4[C@@H]5CC[C@H]4CNC(=O)C5)csc3n2)cc1	ST2 IL33 inh 36.0%
CCc1cccc(-n2c(-c3ccco3)nc3c(cnn3-c3ccc(F)cc3)c2=O)c1	none
O=C(CCC1CCN(C(=O)Cc2csc(-c3ccccc3)n2)CC1)NC1CC1	none
COc1cc(/C=C2\C=C(c3ccc(Cl)cc3)OC2=O)c([N+](=O)[O-])cc1OC	none
Cc1ccc(Nc2cc(C)nc(Nc3ccc(NC(=O)Cc4ccccc4)cc3)n2)cc1	none
COc1ccc(C(=O)ON=C2C(C)=CC(=O)C=C2C)cc1	ST2 IL33 inh 52.0%
OC(Cc1ccccc1)c1ccccc1 (stereo not drawn)	none
CC(C)Cn1c(=O)c2c(nc3n2CCN3c2ccccc2)n(C)c1=O	none
Cc1cc(Br)c(S(=O)(=O)N2CCN(c3ccccc3)CC2)cc1C	none
Cc1cc(C)c(S(=O)(=O)N2CCN(c3cc(-c4ccccc4C)ncn3)CC2)cc1C	none
Cc1cc(N2CCN(Cc3noc(C)n3)CC2)nc(-c2cccnc2)n1	none
Cc1sc2ncn(CC(=O)N3CCCCC3)c(=O)c2c1S(=O)(=O)N1CC(C)CC(C)C1 (stereo not drawn)	none
O=[N+]([O-])c1ccc(-c2cn3ccsc3n2)cc1	none
Cc1ccc(/C=C2/SC(N3CCC(C)CC3)=NC2=O)o1	ST2 IL33 inh 30%
Cc1ccc(C2(O)CCN(C(=O)COc3ccccc3)CC2)nc1	none
COc1ccc(/C=C2\SC(N3CCCC3)=NC2=O)cc1OC	none
Clc1ccccc1CN1CCc2c([nH]c3ccccc23)C1	none
CCCC(=O)Nc1ccc(Nc2nc(C)cc(N(C)C)n2)cc1	none
Cc1nn(-c2ccccc2)c2c1C(c1cccnc1)C(C#N)=C(N)O2 (stereo not drawn)	none
CN1CCN(c2nc3c(c(=O)n(C)c(=O)n3C)n2Cc2c(Cl)cccc2Cl)CC1	none
CCOc1ccc(NC(=O)CSC2=Nc3ccccc3C3=NC(C(C)C)C(=O)N23)cc1 (stereo not drawn)	none
O=C(O)c1cc([N+](=O)[O-])c(C(=O)O)cc1Oc1ccc(Cl)cc1	none
O=C(NC1CCCCC1)c1coc(=O)c2ccccc12	none
COc1cc(/C=C2\SC(c3ccc(C)cc3)=NC2=O)cc(OC)c1O	ST2 IL33 inh 80%
C=C(C)CC(Nc1ccc(OC)cc1)c1ccco1 (stereo not drawn)	ST2 IL33 inh 37%
COc1ccc(C(=O)Nc2ccc3nn(-c4ccc(F)cc4)nc3c2)cc1OC	none
COc1cc(/C=C/c2ccc3cccc(O)c3n2)cc(Cl)c1OC	ST2 IL33 inh 34%
COc1ccc(C(=O)Nc2ccc(Nc3nc(C)cc(Nc4ccccc4)n3)cc2)cc1OC	none
Cc1ccc(N=Cc2ccc(N(C)C)c([N+](=O)[O-])c2)cc1	none
COc1ccc(NC(=O)c2cc3cc4ccc(C)cc4nc3s2)cc1OC	none
CCOc1ccc(N=c2scc(-c3ccc(C)cc3)n2C)cc1	ST2 IL33 inh 43.0%
CCCNC(=O)C1C2C=CC3(CN(Cc4cccs4)C(=O)C13)O2 (stereo not drawn)	none
Cc1ccc(C2=C/C(=C\c3cccs3)C(=O)O2)cc1C	ST2 IL33 inh 68%
